{"source": "the supplement of paper PMC10646978", "note": "± gives the standard deviation."}
{"system": "RAW-Dual (murine macrophage reporter line)", "assay": "NF-kB reporter (SEAP) activity fold change vs agonist alone; higher = enhanced NF-kB activity", "settings": "modulator concentration 10 µM; agonist: CpG ODN 1826 0.5 ug/mL", "summary_of_the_method": "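RAW-Dual murine macrophage reporter cells were seeded at 50 000 per well in 384-well plates and pre-incubated 1 hour at 37 °C with compound pin-transferred to 10 μM final. After 1 hour, a PRR agonist was added and cells incubated overnight. Supernatant NF-κB (SEAP, QUANTI-Blue, 620 nm absorbance) and IRF (Lucia luciferase, QUANTI-Luc, luminescence) signals were divided by the mean agonist-only control on the same plate to give fold change. Two replicate plates were averaged, with errors by propagation.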"}
{"smiles": "CN1CCN(c2ccc(-c3cccc(NC(=O)COc4ccc(Cl)cc4Cl)c3)nn2)CC1", "NF-kB reporter": "0.46 ± 0.09"}
{"smiles": "O=C(CCN1C(=O)c2cccc([N+](=O)[O-])c2C1=O)Nc1ccc(Cl)cc1", "NF-kB reporter": "0.886 ± 0.073"}
{"smiles": "N#CCCC1(CCC#N)S(=O)(=O)CC(c2ccc(Cl)cc2)CS1(=O)=O", "NF-kB reporter": "0.67 ± 0.04"}
{"smiles": "Fc1ccc(Nc2nc(NN=Cc3ccc(Cl)cc3)nc(N3CCCCC3)n2)cc1", "NF-kB reporter": "1.02 ± 0.087"}
{"smiles": "CC(C)(C)C1CCC(OC(=O)CCC(=O)O)CC1", "note": "(stereo not given)", "NF-kB reporter": "0.999 ± 0.16"}
{"smiles": "Fc1ccccc1C=NNc1nc(-c2ccccc2)cc(-c2ccccc2)n1", "NF-kB reporter": "1.03 ± 0.25"}
{"smiles": "NC(=O)c1ccc(N2CCOCC2)c([N+](=O)[O-])c1", "NF-kB reporter": "1.04 ± 0.087"}
{"smiles": "O=C(NCC1CCCO1)c1[nH]nnc1-c1ccc(F)cc1", "note": "(stereo not given)", "NF-kB reporter": "1.15 ± 0.16"}
{"smiles": "COC(=O)C1=CN(CC2CCCO2)C=C(C(=O)OC)C1c1cccc(Cl)c1", "note": "(stereo not given)", "NF-kB reporter": "0.59 ± 0.053"}
{"smiles": "COc1ccc(CCn2c(C)c(C)n3c4c(=O)n(CCC(C)C)c(=O)n(C)c4nc23)cc1OC", "NF-kB reporter": "0.95 ± 0.07"}
{"smiles": "CC1(C)NC(=O)N(c2ccc([N+](=O)[O-])c(C(F)(F)F)c2)C1=O", "NF-kB reporter": "1.26 ± 0.41"}
{"smiles": "O=C(Nc1nc2cccc(-c3ccc(CN4CCS(=O)(=O)CC4)cc3)n2n1)C1CC1", "NF-kB reporter": "0.0988 ± 0.0077"}
{"smiles": "COc1ccc2cc(Br)ccc2c1CC(N)=O", "NF-kB reporter": "1.09 ± 0.086"}
{"smiles": "Cc1sc2ncnc(Nc3ccc(F)cc3)c2c1C", "NF-kB reporter": "0.813 ± 0.035"}
{"smiles": "CC1CCN(c2cc(N3CCNCC3)ncn2)CC1", "NF-kB reporter": "0.972 ± 0.32"}
{"smiles": "Oc1cccc(C=Nc2ccc(N=Cc3cccc(O)c3O)cc2)c1O", "NF-kB reporter": "0.606 ± 0.053"}
{"smiles": "C=C1CCC2C(C)(CO)C(O)CCC2(C)C1CC=C1C(=O)OCC1O", "note": "(stereo not given)", "NF-kB reporter": "0.462 ± 0.11"}
{"smiles": "COC1CCN(C2CCN(S(=O)(=O)c3ccccc3)CC2)CC1", "NF-kB reporter": "0.839 ± 0.077"}
{"smiles": "CC(NCCc1c[nH]c2ccccc12)=C1C(=O)c2ccccc2C1=O", "NF-kB reporter": "0.972 ± 0.081"}
{"smiles": "Cc1c(Cl)cccc1S(=O)(=O)NCc1ccnc(N2CCCC2=O)c1", "NF-kB reporter": "1.01 ± 0.055"}
{"smiles": "CN(C)C/C=C/C(=O)Nc1cc2c(Nc3ccc(F)c(Cl)c3)ncnc2cc1O[C@H]1CCOC1.O=C(O)/C=C\\C(=O)O.O=C(O)/C=C\\C(=O)O", "NF-kB reporter": "0.365 ± 0.017"}
{"smiles": "CCCOc1cccc(C(=O)Nc2cccc(S(N)(=O)=O)c2)c1", "NF-kB reporter": "1.11 ± 0.13"}
{"smiles": "Cc1ccc2[nH]c3nc(NN)nnc3c2c1", "NF-kB reporter": "1.03 ± 0.079"}
{"smiles": "CCN(CC)S(=O)(=O)c1ccc(C(=O)Nc2cc(C)nn2-c2nc(C)c(C)c(=O)[nH]2)cc1", "NF-kB reporter": "0.153 ± 0.012"}
{"smiles": "Cc1cc(C)n2nc(C(=O)NN=Cc3ccc(N(C)C)cc3)nc2n1", "NF-kB reporter": "1.1 ± 0.069"}
{"smiles": "Cc1ccc(CSCCNC(=O)CN(c2cccc(C)c2)S(C)(=O)=O)cc1", "NF-kB reporter": "0.951 ± 0.09"}
{"smiles": "CC1CCc2cc(F)cc3c(=O)c(C(=O)O)cn1c23", "note": "(stereo not given)", "NF-kB reporter": "0.961 ± 0.13"}
{"smiles": "CN1C2CCCC1CC(NC(=O)c1nn(C)c3ccccc13)C2.Cl", "note": "(stereo not given)", "NF-kB reporter": "0.712 ± 0.31"}
{"smiles": "O=C(CCc1ccc(O)cc1)c1c(O)cc(O)cc1O", "NF-kB reporter": "1.06 ± 0.2"}
{"smiles": "COc1ccc(-n2cnc3cc(NC(C)=O)ccc32)cc1", "NF-kB reporter": "0.978 ± 0.18"}
{"smiles": "NC(=O)c1ncn([C@@H]2O[C@H](CO)[C@@H](O)[C@H]2O)n1", "NF-kB reporter": "0.766 ± 0.17"}
{"smiles": "O=c1[nH]c(NN=Cc2c3ccccc3cc3ccccc23)nc2ccccc12", "NF-kB reporter": "0.919 ± 0.085"}
{"smiles": "COc1ccc(C(=O)N2CC(n3cc(CN4CCCC4=O)nn3)C2)cc1F", "NF-kB reporter": "1.19 ± 0.1"}
{"smiles": "CCOC(=O)c1cc(-c2ccccc2)sc1NC(=O)C(C)(C)C", "NF-kB reporter": "0.798 ± 0.068"}
{"smiles": "O=C(O)CC(C(=O)O)N1C(=O)C(=C2C(=O)Nc3ccc(Br)cc32)SC1=S", "note": "(stereo not given)", "NF-kB reporter": "0.775 ± 0.28"}
{"smiles": "N#Cc1nc(-c2ccc(COc3ccccc3)o2)oc1N1CCCCC1", "NF-kB reporter": "1.07 ± 0.06"}
{"smiles": "NC(N)=NN=Cc1ccc(OS(=O)(=O)c2ccccc2)cc1", "NF-kB reporter": "0.0965 ± 0.0075"}
{"smiles": "CC(C)OC(=O)c1c(NC(=O)C2CC=CCC2C(=O)O)sc2c1CCCC2", "note": "(stereo not given)", "NF-kB reporter": "0.92 ± 0.12"}
{"smiles": "CCOC(C#CCN(CC)CC)(c1ccccc1)c1ccccc1.Cl", "NF-kB reporter": "0.215 ± 0.018"}
{"smiles": "CCN(CC)C(=O)N1CCN(C)CC1", "note": "[Prestw-284]", "NF-kB reporter": "1.02 ± 0.063"}
